# Source: PubChem (National Center for Advancing Translational Sciences (NCATS))
# Only some compounds are listed: those with a hit (about 9.3% of all), similar ones and a draw of the others.
# SMN2 splice enh – enhancers of SMN2 splice variant expression; Potency, µM (highest dose often 46.1 µM), inactives show at the top dose activity change, positive = activation, usual class: activators; 210,000 compounds, 2.8% hits; HEK293 SMN2-luciferase splicing reporter, luminescence, 30-36 h; further: % of control where 0% means no effect; nearly all actives have a fitted effect of over 55% in size
#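 HEK293 cells carry an SMN2 minigene-luciferase reporter in which exon 7 inclusion puts luciferase in frame. Cells were seeded at 2000 cells/well, attached for 10-12 hours, then exposed to compounds for 30-36 hours at 37C before ONE-Glo luminescence.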
# FLuc modulator – inhibits or activates purified firefly luciferase, miR-21 counter-screen. P08659. Potency, µM (titrated, usually from 57.5 µM), for the others: at the highest dose activity change, negative = inhibition, usual class: inhibitors. 360,000 compounds, 6.9% hits. purified FLuc, Km substrates, luminescence inhibition;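 further: plate controls were vehicle for no effect and reference inhibitor for full effect; nearly all actives have a fitted effect of over 55% in size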
# Target sequence (P08659 whole entry, looked up): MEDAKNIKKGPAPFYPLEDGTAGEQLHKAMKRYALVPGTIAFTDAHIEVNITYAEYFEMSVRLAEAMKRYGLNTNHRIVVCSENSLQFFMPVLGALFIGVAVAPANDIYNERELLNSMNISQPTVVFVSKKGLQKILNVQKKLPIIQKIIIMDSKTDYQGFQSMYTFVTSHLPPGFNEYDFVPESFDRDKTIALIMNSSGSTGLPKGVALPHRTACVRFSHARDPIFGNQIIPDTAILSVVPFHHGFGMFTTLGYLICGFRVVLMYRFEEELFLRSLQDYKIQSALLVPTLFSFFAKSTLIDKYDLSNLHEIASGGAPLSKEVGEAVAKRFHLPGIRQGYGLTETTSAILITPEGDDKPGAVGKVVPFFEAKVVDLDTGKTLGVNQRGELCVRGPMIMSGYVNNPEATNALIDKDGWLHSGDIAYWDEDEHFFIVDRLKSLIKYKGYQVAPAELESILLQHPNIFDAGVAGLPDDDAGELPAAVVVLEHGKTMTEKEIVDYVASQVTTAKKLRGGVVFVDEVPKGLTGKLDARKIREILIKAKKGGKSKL
#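 Purified P. pyralis luciferase, 10 nM final, with Km-level 10 uM D-luciferin and 10 uM ATP in 50 mM Tris acetate pH 7.5, 10 mM Mg acetate, 0.01% Tween-20, 0.05% BSA; 6-point qHTS titration about 60 µM downward; luminescence read.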
# Rab9 promoter act – activates the Rab9 promoter; Huh7 Rab9 promoter-luciferase reporter, luminescence, 24 h; 320,000 compounds, 2.8% hits; Potency, µM (doses to about 9.22 µM), for inactives: top-dose activation, negative = inhibition, actives largely listed as activators; further: % of control where 0% means no effect; nearly all actives have a fitted effect of over 60% in size
#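 Huh7 cells stably carrying Rab9 promoter–luciferase reporter, plated 1500 cells/well, compound added after 2 h and incubated 24 h at 37 °C; luciferase luminescence then read after 10 min with detection reagent.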
# ELG1 genotoxic – genotoxicity induction in ELG1-luciferase HEK293T cells | HEK293T ELG1-luciferase reporter, luminescence, 16 h | Potency, µM (series often up to 46 µM), for inactives: at the highest dose activity change, positive = activation, actives largely listed as activators | 330,000 compounds, 1.3% hits; further: % of control where 0% means no effect; nearly all actives have a fitted effect of over 60% in size
#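 HEK293T cells expressing luciferase-tagged ELG1 were exposed to compound or DMSO vehicle for 16 hr at 37 °C and 5% CO2. Luciferase activity was then measured with ONE-Glo after 30 min at room temperature.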
# ELG1 repair inh – blocks ELG1-dependent DNA repair in HEK293T cells | HEK293T ELG1-luciferase reporter, luminescence, 16 h; DNA damage induced by 5-fluorouridine | Potency, µM (doses to about 46.1 µM), for inactives: top-dose activity change, negative = inhibition, hits mostly inhibitors | 330,000 compounds, 2.3% hits; further: on the % scale 0 is the no-effect control and ±100 the full control effect; nearly all actives have a fitted effect of over 55% in size
#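 Luminescence from the luciferase reporter, measured 30 min after ONE-Glo reagent at room temperature, was the read-out. Beforehand, 2,000 cells per well were exposed for 16 hr at 37 °C to 5-fluorouridine together with compound or vehicle.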
# NPC1 prom act – NPC1 promoter activation. 320,000 compounds, 2.4% hits. Potency, µM (top dose mostly 9.22 µM), for the others: at the highest dose activation, most hits filed as activators. AID 485313. Huh7 NPC1 promoter luciferase reporter, 24 h; further: % of control where 0% means no effect; nearly all actives have a fitted effect of over 60% in size
#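 Huh7 cells stably carrying NPC1 promoter–luciferase, plated in Opti-MEM with 10% FBS for 2 h, were exposed to compound in DMSO for 24 h at 37 °C; luciferase reagent was added for 10 min and luminescence read.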
# Numbers without * were called inactive; u = inconclusive; x = no result given; [ ] = dose if it differs, or a comment. The call rests on the fitted dose curve; in most records, active means well fitted curve in the direction sought with a large enough effect; inconclusive means small, poorly fitted or top-dose-only effect, or another doubt; inactive means no such curve, though single readings can be large; an effect the other way counts as inactive or inconclusive. Potency means the concentration at half of the fitted maximal effect.
SMILES,SMN2 splice enh,FLuc modulator,Rab9 promoter act,ELG1 genotoxic,ELG1 repair inh,NPC1 prom act
O=C(C1CCN(c2nnc(-n3cccc3)s2)CC1)N1CCCCC1,x,-17%,17%,2%,26%,24%
COc1ccccc1NC(=O)Nc1ccc(Cc2ccncc2)cc1,-3%,17µM*,13%,6%,u,5%
Clc1ccc(-c2cn(-c3ccc(Cl)cc3)c3[n+]2CCCCC3)cc1,x,4%,-1%,-13%,u,0%
Cc1nnn(C23C[C@@H]4C[C@@H](CC(C(=O)N5CCN(c6ccccc6)CC5)(C4)C2)C3)n1,x,1%,-7%,-10%,23µM*,0%
O=C(NC(=S)Nc1cccc2[nH]ncc12)c1ccccc1,u,u,2.5µM*,-4%,-3%,3.2µM*
COc1ccccc1NC(=O)Nc1ccc2c(c1)nc(C)n2C,13µM*,1.5µM*,0.56µM*,u,u,0.63µM*
COc1cccc(C(=O)c2cn(CC(=O)Nc3ccc4c(c3)OCCO4)c3nc(C)ccc3c2=O)c1,x,-1%,x,x,x,x
Cc1noc(C(=O)Nc2ccc3c(c2)OCO3)c1Cl,u,19µM*,4µM*,u,u,u
CC(C)(C)c1ccc(C(=O)O/N=C(\N)c2ccccc2)cc1,x,0.76µM*,-12%,u,u,-16%
O=C(CSc1ccc(-c2nc3ccccc3[nH]2)cn1)Nc1ccc(S(=O)(=O)NC2CC2)cc1,44%,1.5µM*,2%,0%,10%,-1%
CSc1ncccc1C(=O)Nc1nc2ccc(S(C)(=O)=O)cc2s1,9%,21µM*,28%,4%,u,13%
CC(C)CC(=O)Nc1ccc(-c2nc3ccccc3c(=O)o2)cc1,8%,1.7µM*,1%,19%,u,3%
O=C(CSc1nc2ccccc2[nH]1)c1ccccc1F,x,8.5µM*,1.6µM*,u,u,1.4µM*
CCOc1ccc(N2C(=O)/C(=C/c3cc(OC)c(OC)c(OC)c3)N(CC(=O)OC)C2=S)cc1,-40%,4%,2%,-3%,u,-3%
COc1cccc2c1OCC/C2=N\NC(=O)COc1ccc(C)cc1,30%,15µM*,1%,7%,14%,-1%
FCCCOc1ccc(-c2nccc(-c3ccc(F)cc3)n2)cc1,5%,24µM*,1%,1%,16%,-1%
COc1ccc(-c2cc(=O)oc3cc4occ(C)c4cc23)cc1,-27%,1%,-1%,-6%,u,1%
CCOC(=O)c1cnc(SCc2cccc(C)c2)nc1N,u,u,30%,16µM*,u,29%
CCC(C(=O)Nc1cc(OC)ccc1OC)n1nc(-c2ccccc2)c2c(c1=O)CCCC2 (stereo unspecified),-42%,-14%,x,x,x,x
NS(=O)(=O)c1ccc(CCNC(=O)C2CCCN2S(=O)(=O)c2cccc3nsnc23)cc1 (stereo unspecified),x,2%,-3%,-3%,2%,-2%
COc1ccc(C)cc1NC(=O)c1cc(S(=O)(=O)N2CCC(C)CC2)ccc1F,x,4%,x,x,x,x
Cc1cccc(NC(=O)c2cc(NC(=O)CCCC(=O)O)ccc2Cl)n1,10%,3%,-1%,2%,12%,-2%
Nc1cccc(N)c1,-5%,x,x,x,x,x
Cc1ccc(-c2cc(C(=O)O)n(Cc3ccccc3)n2)cc1,-20%,u,x,x,x,x
O=C(N/N=C/c1ccc(Br)s1)c1c[nH]c2ccccc12,8.9µM*,21µM*,2.8µM*,3%,u,3.5µM*
